Assay outcomes: PubChem, The Scripps Research Institute Molecular Screening Center
Shown are actives, neighbours in structure and some others; about 1.1% of the full set was active somewhere.
OPRM1-OPRD1 inv = inverse agonists of human mu-delta opioid receptor heterodimerization; cell-based MOR-DOR heterodimer luminescence, inverse agonism; AID 504357; hit rate 0.21% among 340,000; P35372+P41143; inhibition, % at 9.3 µM; in the data active means inhibition above about 22%, passing the limit was not always enough
Target sequence (P35372 whole entry, looked up): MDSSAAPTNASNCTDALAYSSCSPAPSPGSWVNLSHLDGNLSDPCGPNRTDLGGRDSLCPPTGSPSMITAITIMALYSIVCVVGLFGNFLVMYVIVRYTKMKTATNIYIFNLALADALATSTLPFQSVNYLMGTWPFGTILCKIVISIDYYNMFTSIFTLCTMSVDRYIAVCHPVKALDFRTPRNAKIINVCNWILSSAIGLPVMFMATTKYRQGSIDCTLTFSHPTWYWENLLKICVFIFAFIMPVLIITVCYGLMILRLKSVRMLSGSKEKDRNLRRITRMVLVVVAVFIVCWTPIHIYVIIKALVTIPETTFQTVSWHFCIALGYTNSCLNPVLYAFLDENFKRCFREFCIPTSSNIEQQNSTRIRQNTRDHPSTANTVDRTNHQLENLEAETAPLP
Target sequence (P41143 whole entry, looked up): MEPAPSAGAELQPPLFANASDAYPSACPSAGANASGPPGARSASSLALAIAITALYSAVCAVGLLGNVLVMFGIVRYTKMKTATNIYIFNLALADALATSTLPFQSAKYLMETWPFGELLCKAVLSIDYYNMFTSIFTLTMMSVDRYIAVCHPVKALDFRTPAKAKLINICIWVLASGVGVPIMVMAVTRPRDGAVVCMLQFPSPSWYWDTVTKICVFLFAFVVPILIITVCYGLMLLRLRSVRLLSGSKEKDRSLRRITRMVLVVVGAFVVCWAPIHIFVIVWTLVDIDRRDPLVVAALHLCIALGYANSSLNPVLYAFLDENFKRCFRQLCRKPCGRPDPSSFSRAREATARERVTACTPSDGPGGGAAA
HTR5A ag = counter-screen for OPRM1-OPRD1 agonists: human HTR5A agonism; P47898; HTR5A agonist assay, luminescence, cell-based; activation, % at 9.3 µM; hit rate 0.61% among 340,000; AID 504692; in the data active means activation mostly above about 9.5%, no sharp cut-off; inactive means mostly below about 7.6%
HTR5A inv ag = HTR5A inverse agonism, opioid heterodimer counter-screen; P47898; HTR5A cell line, luminescence; inhibition, % at 9.3 µM; hit rate 0.083% among 340,000; in the data active means inhibition mostly above about 23%, no sharp cut-off; inactive means mostly below about 18%
MOR-DOR ag-1 = OPRM1-OPRD1 heterodimerization agonism; hit rate 0.3% among 340,000; P35372+P41143; activation, % at 9.3 µM; cells, luminescence; AID 504326
MOR-DOR ag-2 = opioid heterodimer agonism, HTR5A counter-screen; U2OS counter-screen cells, complementation luminescence, 3 h; activation, % at 9.3 µM; hit rate 13% among 800; shares compounds with HTR5A ag
HTR5A ag conf = HTR5A (human) agonism, confirmation | shares compounds with HTR5A ag | HTR5A agonist cell assay, luminescence | activation, % at 9.3 µM | hit rate 17% among 800 | AID 504915; in the data active means activation above about 17%
Each line names hits and unclear results; the compound was inactive in the other large screens (follow-up assays come after a bar, where shown). Unless noted, no stated cut-off is given here; in the data, active means activation above about 18%; inactive means the rest.

COc1ccc(OC)c(/C=N/NC(=O)c2cc(-c3ccc(C)o3)nc3ccccc23)c1	none
O=C(Nc1ccccc1C(=O)OCC(=O)N1CCc2ccccc2C1)c1ccco1	none
Cc1cc(=O)oc2c(C)c(OC(C)C(=O)NCC(O)c3ccccc3)ccc12 (configuration not stated)	none
Cc1ccc(Nc2c([N+](=O)[O-])c(=O)oc3ccccc23)cc1C	none
O=C(c1ccc(Cl)c(S(=O)(=O)N2CCCCCC2)c1)N1CCN(c2ccccn2)CC1	HTR5A ag 24.9 | MOR-DOR ag-2 inactive | HTR5A ag conf 31.2
CC(C)(C)c1ccc(C(=O)NNC(=O)Cc2cccc3ccccc23)cc1	none
Cc1cccc(CSCCNC(=O)COc2ccc(Cl)cc2)c1	HTR5A ag 14 | MOR-DOR ag-2 inactive | HTR5A ag conf inactive
O=C(CNCc1ccc(F)cc1)Nc1ccc(S(=O)(=O)N2CCOCC2)cc1	none
Cc1cc(=O)oc2cc(OCC(=O)NCCc3c[nH]c4ccc(F)cc34)ccc12	none
Cc1c(N=C/C=C2\N(C)c3ccccc3C2(C)C)c(=O)n(-c2ccccc2)n1C	HTR5A ag 48 | MOR-DOR ag-2 inactive | HTR5A ag conf 32
CC1=C(C(=O)Nc2ccccc2C(=O)N2CCCCC2)SCCO1	none
CCOC(=O)C1(CCOc2ccccc2)CCN(Cc2ccc(O)c(Cl)c2)CC1	none
Cc1ccnc(NC(=O)c2cccc3ccccc23)c1	HTR5A ag 17 | MOR-DOR ag-2 inactive | HTR5A ag conf inactive
CN(C)C(=O)c1ccc(NC(=O)COc2cccc3c2OC(C)(C)C3)cc1	HTR5A ag 28.3 | MOR-DOR ag-2 inactive | HTR5A ag conf 37.6
CCCN(CCC)C(=O)CSc1nc2n[nH]c(C)c2c(=N)n1-c1ccc(OCC)cc1	none
O=C(CNc1ccccc1Cl)N/N=C1\CCCc2ccccc21	HTR5A ag 21 | MOR-DOR ag-2 20 | HTR5A ag conf 36
NC(=O)CCCn1c(C(=O)c2ccc(Cl)cc2)c2ccc([N+](=O)[O-])cc2[n+]1[O-]	none
CNC(=S)N1N=C(c2ccc(C)cc2)CC1c1ccc(Br)cc1 (configuration not stated)	HTR5A ag 18.0 | MOR-DOR ag-2 inactive | HTR5A ag conf inactive
COc1ccc(S(=O)(=O)N2CCCC2)cc1C(=O)N1CCOCC1	none
CCOc1ccc(-n2c(SCC(=O)Nc3ccc(CC)cc3)nc3n[nH]c(C)c3c2=N)cc1	HTR5A ag 17 | MOR-DOR ag-2 inactive | HTR5A ag conf inactive
COc1ccc(C(=O)N2CCN(c3ccccc3Cl)CC2)cc1S(=O)(=O)NC1CC1	HTR5A ag 18 | MOR-DOR ag-2 96 | HTR5A ag conf inactive
COc1cccc(N2CCN(C(=O)CCCCCn3c(=S)[nH]c4cc5c(cc4c3=O)OCO5)CC2)c1	HTR5A ag 21 | MOR-DOR ag-2 inactive | HTR5A ag conf 21
COc1ccc(-c2cc3cc(F)ccc3cn2)cc1	HTR5A ag 24.3 | MOR-DOR ag-2 22.4 | HTR5A ag conf inactive
CCOC(=O)C1=C(C)N(CCCC(=O)O)C(=O)NC1c1ccccc1 (configuration not stated)	none
Cc1ccc(NC(=O)C2CCN(c3ncnc4sc(C)c(C)c34)CC2)cc1S(=O)(=O)N(C)C	HTR5A ag 19.5 | MOR-DOR ag-2 inactive | HTR5A ag conf inactive
CC1(C)Cc2cccc(OCC(=O)Nc3ccc(S(N)(=O)=O)cc3)c2O1	HTR5A ag 34.2 | MOR-DOR ag-2 inactive | HTR5A ag conf inactive
CCCCCCCCCCOC(=O)Cn1c(COc2ccc(OC)cc2)[n+](C)c2ccccc21	HTR5A ag 12.4 | MOR-DOR ag-2 inactive | HTR5A ag conf inactive
O=C(c1ccc2c(Cl)c3c(nc2c1)CCCC3)N1CCN(c2ccc(F)cc2)CC1	HTR5A ag 15.7 | MOR-DOR ag-2 inactive | HTR5A ag conf inactive
Nc1ccc(C(=O)N/N=C/c2cccc(Oc3ccccc3)c2)cc1	HTR5A ag 23 | MOR-DOR ag-2 inactive | HTR5A ag conf 27
COc1ccccc1C(CNC(=O)c1cccc(NS(=O)(=O)c2ccc(C)c(F)c2)c1)N1CCCC1 (configuration not stated)	HTR5A ag 44.2 | MOR-DOR ag-2 inactive | HTR5A ag conf 40.8
COc1ccc(-c2noc(CSc3nc4sc(C)c(C)c4c(=O)n3-c3ccccc3)n2)cc1	none
CCOc1cc(C(=O)N/N=C/c2ccoc2)cc(OCC)c1OCC	none
CN(C)CCCN(C(=O)CCOc1ccccc1)c1nc2ccc(F)cc2s1	HTR5A ag 17.6 | MOR-DOR ag-2 inactive | HTR5A ag conf inactive
CC1(C)Cc2cccc(OCC(=O)Nc3ccc(OCC(N)=O)cc3)c2O1	none
CC(C)(C)OC(=O)N[C@@H](C(=O)OC(C)(C)C)c1ccccc1	HTR5A ag 25.3 | MOR-DOR ag-2 inactive | HTR5A ag conf inactive
CCCCNC(=O)C1CCC(CNS(=O)(=O)c2c(C)cc(C)cc2C)CC1 (configuration not stated)	none
Cc1ccc(N2CCN(C(=O)N3CCCC3)CC2)cc1Cl	none
Cc1ccc(C)c(S(=O)(=O)N/N=C/c2ccc(F)cc2)c1	HTR5A ag 15.0 | MOR-DOR ag-2 inactive | HTR5A ag conf inactive
C/C(=N\N=C1\NC(=O)CS1)c1cccs1	none
NC(=O)c1ccc(NC(=O)COC(=O)c2c[nH]c3ccccc23)cc1	HTR5A ag 18 | MOR-DOR ag-2 inactive | HTR5A ag conf inactive
Cc1cccc2cc(CNCC3CCCO3)c(Cl)nc12 (configuration not stated)	HTR5A ag 15 | MOR-DOR ag-2 inactive | HTR5A ag conf inactive
O=C(Cc1ccccc1)NC(CSSCC(NC(=O)Cc1ccccc1)C(=O)O)C(=O)O (configuration not stated)	none
COc1cc(Br)c(S(=O)(=O)Nc2c(C)n(C)n(-c3ccccc3)c2=O)cc1OC	none
O=C(Nc1ccc(Nc2ccccc2)cc1)c1c(F)c(F)c(F)c(F)c1F	HTR5A ag 16 | MOR-DOR ag-2 inactive | HTR5A ag conf inactive
CC(OC(=O)CCN=C1NS(=O)(=O)c2ccccc21)C(=O)NC1CCCCC1C (configuration not stated)	none
O=C(COc1ccccc1Cc1ccccc1)NCCCN1CCOCC1	none
CC(=O)CCn1cnc([N+](=O)[O-])n1	HTR5A ag 15 | MOR-DOR ag-2 60 | HTR5A ag conf inactive
CCn1c(C)nc2cc(C(=O)N/N=C(\C)c3ccc(N4CCOCC4)cc3)ccc21	none
CC(C)CCN1CCN(Cc2cccn2-c2ccc(Cl)cn2)CC1CCO (configuration not stated)	none
O=C(c1ccc(Br)cc1)N1CCCc2ccccc21	none
O=C1c2cccc3c(O)ccc(c23)C(=O)N1Cc1ccccc1	HTR5A ag 17.0 | MOR-DOR ag-2 19.8 | HTR5A ag conf inactive
Cc1nc(N2CCCCC2)c2ccsc2n1	none
CNC(=O)CCCCC(=O)N/N=C/c1ccc(Cl)cc1Cl	HTR5A ag 15.3 | MOR-DOR ag-2 31.1 | HTR5A ag conf inactive
